This is part of a sample that, as a whole, favours compounds with a hit. Of some 83,000 tested, about 20% had one in any assay.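 Growth was measured after 48 h exposure to one concentration of compound in 96-well plates. Values under 10 count as active.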 A number with no mark means an inactive call. The source made the active and inactive calls.
test system: HL-60(TB) leukemia; experiment: NCI-60 one-dose screen, 48 h (100 = growth as untreated, 0 = no growth, -100 = all killed); details: 10 µM unless noted

**Q.** How did the growth turn out when `CC1(C)OC2C(COC(c3ccccc3)(c3ccccc3)c3ccccc3)OC(c3c[nH]c4c(N)ncnc34)C2O1` (stereo not given) was run?
**A.** The growth was -34.4% (active).

**Q.** Which growth does the source give for `O=C(O)COc1c(Cl)cc([N+](=O)[O-])cc1Cl` here?
**A.** The growth was 87.1%.

**Q.** Which growth does the source give for `CCOc1cccc(C2CC(=O)Nc3cc4c(cc32)OCO4)c1` (stereo not given) here?
**A.** The growth was 90.7%.

**Q.** With `COc1cc2cc3c(nc2cc1OC)CCN3Cc1ccc(NC(=O)c2ccc(Cl)c(C(F)(F)F)c2)cc1` as the molecule, how does the growth read?
**A.** The growth was 99.5%.

**Q.** `O=C(N/N=C/[C@H](O)[C@@H](O)[C@@H](O)[C@H](O)CO)c1ccc(NC(=O)c2cccnc2)cc1` was tested. Which growth did it give?
**A.** Its growth is 101%.

**Q.** Which growth does the source give for `Cn1c2c(c(=O)[nH]c1=O)NC1=C(C(=O)c3ccccc31)C1(C=C(O)c3ccccc31)N2` (stereo not given) here?
**A.** The growth was 109%.

**Q.** Which growth does the source give for `O=C(Nc1cc(Nc2ncccc2-c2ncnc3nc[nH]c23)ccc1F)c1cc(C(F)(F)F)cc(C(F)(F)F)c1` here?
**A.** The growth was -11.3% (active).

**Q.** How did the growth turn out when `CCOC(=O)c1cc(C(=O)c2ccc(Br)cc2)n2cc(C)cc(C)c12` was run?
**A.** Its growth is 103%.

**Q.** How did the growth turn out when `CSc1nc(NCCN2CCOCC2)c(C#N)c(-c2cccc([N+](=O)[O-])c2)n1` was run?
**A.** Its growth is 100%.

**Q.** Which growth does the source give for `O=NN(CCCl)C(=O)NCc1ccc(-c2ccc(CNC(=O)N(CCCl)N=O)cc2)cc1` here?
**A.** Its growth is 88.6%.

**Q.** `CC1(C)C(=O)/C(=C\c2ccc(C(F)(F)F)cc2)C[C@]2(C)[C@H]3CC[C@@H]4[C@H]5[C@H](C(=O)/C=C/c6ccc(C(F)(F)F)cc6)CC[C@]5(CO)CC[C@@]4(C)[C@]3(C)CC[C@@H]12` was tested. Which growth did it give?
**A.** The growth was 92%.

**Q.** With `Nc1ccc2ccc(N)cc2c1` as the molecule, how does the growth read?
**A.** Its growth is 97.4%.

**Q.** With `CCC(c1ccccc1)c1noc(CCN(CC)CC)n1` (stereo not given) as the molecule, how does the growth read?
**A.** The growth was 77.3%.

**Q.** For `O=C(CCCCl)NNc1nccc(Nc2ccc(S(=O)(=O)Nc3ccncc3)cc2)n1`, which growth is on record?
**A.** The growth was 127%.

**Q.** With `O=c1[nH]nc(-c2ccc(Cl)cc2)cc1Cc1ccccc1` as the molecule, how does the growth read?
**A.** The growth was 77%.

**Q.** Which growth does the source give for `COc1cc(-c2nc3cc(Cl)c(Cl)cc3[nH]2)ccc1OCC(=O)N=Nc1c(O)[nH]c2ccccc12` here?
**A.** The growth was -51.5% (active).

**Q.** How did the growth turn out when `CC(O)c1cc[cH-]c1.[Fe+2].c1cc[cH-]c1` (stereo not given) was run?
**A.** The growth was 92.9%.

**Q.** Which growth does the source give for `COc1ccc(CCN2CCC(Nc3nc4ccccc4n3Cc3ccc(F)cc3)CC2)cc1` here?
**A.** The growth was -53.5% (active).

**Q.** With `CCOc1ccc(/C=C/C(=O)c2cccc(OCCCOc3cccc(C(=O)/C=C/c4ccc(OCC)cc4)c3)c2)cc1` as the molecule, how does the growth read?
**A.** The growth was 56%.

**Q.** For `COc1ccc2c(c1)CCNC21C(=O)Nc2c(Br)cc(Br)cc21` (stereo not given), which growth is on record?
**A.** Its growth is 117%.

**Q.** Which growth does the source give for `Cc1[nH]n(C(N)=S)c(=O)c1N=Nc1ccc(S(=O)(=O)Nc2ccncn2)cc1` here?
**A.** The growth was 103%.

**Q.** For `O=C(Cn1nnc2ccccc21)N/N=C/c1c[nH]c2ccccc12`, which growth is on record?
**A.** The growth was 31.1%.

**Q.** `COc1ccc(Nc2ncc(Br)c(NCCCNC(=O)C3CCC3)n2)cc1` was tested. Which growth did it give?
**A.** Its growth is -12.8% (active).

**Q.** For `CCOC(=O)CC1CSC(N/N=C/c2ccc(-n3cccn3)cc2)=N1` (stereo not given), which growth is on record?
**A.** The growth was 94%.

**Q.** Which growth does the source give for `C[C@]12CC[C@H]3[C@@H](CC[C@H]4C[C@@H](O)CC[C@@]43C)[C@@H]1CC(=O)C2` here?
**A.** Its growth is 83%.

**Q.** For `Cc1ccc(C(SCC(N)C(=O)O)(c2ccc(C)cc2)c2ccc(C)cc2)cc1` (stereo not given), which growth is on record?
**A.** The growth was -17% (active).

**Q.** Which growth does the source give for `COc1cc(/C=N/N(C)C)ccc1O` here?
**A.** The growth was 86.5%.

**Q.** How did the growth turn out when `Cc1c(Cn2c(C)nc3c(C(=O)O)cc(N4CCOCC4)cc32)cccc1C(F)(F)F` was run?
**A.** Its growth is 78.6%.

**Q.** Which growth does the source give for `COc1cc(C(=O)/C=C/c2c(Cl)nc3sccn23)cc(OC)c1OC` here?
**A.** The growth was 52.2%.

**Q.** With `O=C1c2ccccc2C(=O)c2sc(Nc3ccc(Cl)cc3)nc21` as the molecule, how does the growth read?
**A.** The growth was -10.8% (active).

**Q.** How did the growth turn out when `c1ccc(-c2nc(Nc3nccnn3)c3ccccc3n2)cc1` was run?
**A.** The growth was 99.4%.

**Q.** Which growth does the source give for `NCCCc1nnc(CCC(=O)c2nc3ccccc3[nH]2)o1` here?
**A.** Its growth is 92.3%.

**Q.** Which growth does the source give for `O=C([C@H]1C[C@H]1c1ccc(S(F)(F)(F)(F)F)cc1)N1CCN(c2cc(Cl)ccc2C(F)(F)F)CC1` here?
**A.** The growth was 83.5%.

**Q.** How did the growth turn out when `CS(=O)(=O)Nc1ccc(OCc2nnc(-c3ccc(Cl)cc3)o2)c(F)c1` was run?
**A.** Its growth is 115%.

**Q.** With `Cc1ccc(C(F)(F)F)cc1N1CCN(C(=O)[C@H]2C[C@H]2c2ccc(C(F)(F)F)nc2)CC1` as the molecule, how does the growth read?
**A.** The growth was 81.8%.

**Q.** How did the growth turn out when `CS(=O)CCCCCN=C=S` (stereo not given) was run?
**A.** The growth was -33.9% (active).

**Q.** For `CCc1ccc(OCc2ccccc2C(=O)Nc2ccc3nc(C)cc(N)c3c2)cc1`, which growth is on record?
**A.** Its growth is -75.9% (active).

**Q.** Which growth does the source give for `CN1C(=O)N(C)C2C1NN=c1s/c(=C\c3ccc(Cl)cc3Cl)c(=O)n12` (stereo not given) here?
**A.** Its growth is -26.9% (active).

**Q.** `COc1ccc(/C(=C/c2cc(OC)c(OC)c(OC)c2)[N+](=O)[O-])cc1` was tested. Which growth did it give?
**A.** Its growth is -26.4% (active).

**Q.** Which growth does the source give for `COc1cc(C2CC(C3C(=O)N(C)C(=O)N(C)C3=O)=NN2C=O)cc(OC)c1OC` (stereo not given) here?
**A.** Its growth is 104%.

Reference: PubChem BioAssay (NCI)
